The target in test [1] is Cytochrome P450 2D6 (Homo sapiens) (UniProt P10635). As to the kind of experiment: Cytochrome P450 Family 2 Subfamily D Member 6 (CYP2D6) small molecule antagonists: luciferase reporter qHTS assay (AID 1671196). Also: nearly all actives have a fitted effect of over 50% in size. A digest of the protocol: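 CYP2D6 enzyme–substrate mix was held with compound for 10 min at room temperature, then NADPH regeneration solution was added and the reaction ran 1 h at room temperature. Luciferin product was detected by luminescence after 20 min with detection reagent.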
Sequence of Cytochrome P450 2D6 (Homo sapiens) (P10635 whole entry, looked up): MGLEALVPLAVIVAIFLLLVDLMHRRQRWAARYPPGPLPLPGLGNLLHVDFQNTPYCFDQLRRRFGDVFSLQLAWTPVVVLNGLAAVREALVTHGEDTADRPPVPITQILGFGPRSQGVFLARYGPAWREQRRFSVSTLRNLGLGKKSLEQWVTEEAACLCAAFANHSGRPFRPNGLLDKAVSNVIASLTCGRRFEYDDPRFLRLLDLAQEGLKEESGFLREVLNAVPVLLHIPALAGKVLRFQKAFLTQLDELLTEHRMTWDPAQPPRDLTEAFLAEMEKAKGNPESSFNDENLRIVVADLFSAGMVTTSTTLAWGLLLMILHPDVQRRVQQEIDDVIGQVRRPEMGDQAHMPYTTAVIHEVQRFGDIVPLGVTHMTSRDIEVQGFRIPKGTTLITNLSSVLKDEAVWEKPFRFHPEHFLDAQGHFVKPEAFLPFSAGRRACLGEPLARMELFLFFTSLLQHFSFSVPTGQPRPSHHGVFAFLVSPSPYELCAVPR
Background: Reporter assays use an easily measured gene product as a stand-in for the process of interest.

Test [2] deals with Cytochrome P450 2C19 (Homo sapiens) (UniProt P33261). As to the kind of experiment: Cytochrome P450 Family 2 Subfamily C Member 19 (CYP2C19) small molecule antagonists: luciferase reporter qHTS assay (AID 1671197). Also: nearly all actives have a fitted effect of over 65% in size. A digest of the protocol: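 First, compounds are pinned into enzyme-substrate mix and held 10 min at room temperature. Second, NADPH regeneration solution is added and plates incubate 1 h at 37C. Third, detection reagent is added and luminescence read after 20 min.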
Sequence of Cytochrome P450 2C19 (Homo sapiens) (P33261 whole entry, looked up): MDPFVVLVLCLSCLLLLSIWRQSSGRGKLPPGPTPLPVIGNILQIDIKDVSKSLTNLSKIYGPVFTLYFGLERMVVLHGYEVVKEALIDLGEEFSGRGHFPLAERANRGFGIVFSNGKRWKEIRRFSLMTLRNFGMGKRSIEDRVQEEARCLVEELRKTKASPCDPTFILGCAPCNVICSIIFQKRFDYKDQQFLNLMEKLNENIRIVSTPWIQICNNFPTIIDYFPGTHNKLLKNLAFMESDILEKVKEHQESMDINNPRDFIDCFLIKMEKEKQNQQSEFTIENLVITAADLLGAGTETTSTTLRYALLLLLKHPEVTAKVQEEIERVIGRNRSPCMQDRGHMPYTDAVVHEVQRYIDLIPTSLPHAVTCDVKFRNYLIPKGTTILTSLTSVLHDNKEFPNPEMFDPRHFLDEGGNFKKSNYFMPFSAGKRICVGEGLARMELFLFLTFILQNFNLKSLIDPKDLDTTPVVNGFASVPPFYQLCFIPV

In test [3] the target is Cytochrome P450 2C9 (Homo sapiens) (UniProt P11712). Description: Cytochrome P450 Family 2 Subfamily C Member 9 (CYP2C9) small molecule antagonists: luciferase reporter qHTS assay (AID 1671198). Also: nearly all actives have a fitted effect of over 50% in size. The method in brief:
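CYP2C9 activity was measured with a P450-Glo proluciferin substrate. Enzyme–substrate mix was held with compound for 10 min at room temperature, then NADPH regeneration solution was added for 1 h at 37C. Luciferin product was read as luminescence.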

In test [4] the target is Cytochrome P450 1A2 (Homo sapiens) (UniProt P05177). As to the kind of experiment: Cytochrome P450 Family 1 Subfamily A Member 2 (CYP1A2) small molecule antagonists: luciferase reporter qHTS assay (AID 1671199). Also: nearly all actives have a fitted effect of over 50% in size. The method in brief:
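Human CYP1A2 activity measured with a P450-Glo proluciferin substrate; compounds in DMSO preincubated 10 min at room temperature with enzyme-substrate mix, then NADPH regeneration system added for 1 h. Luciferin detection reagent, 20 min, luminescence read.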

Test [5] concerns the target Voltage-gated inwardly rectifying potassium channel KCNH2 (Homo sapiens) (UniProt Q12809). Description: Human Ether-a-go-go-Related Gene (hERG) channel small molecule antagonists: fluorescence cell-based qHTS assay (AID 1671200). Also: nearly all actives have a fitted effect of over 50% in size. A digest of the protocol: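 hERG-U2OS cells plated overnight at 37 C, loaded with FluxOR II dye 1 h at RT in dark; after 10 min, thallium stimulus added. Fluorescence (480/540 nm) read kinetically for 2 min at 1 s intervals.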
On the technique in general: Block of hERG is tested as a sign of cardiac risk.

Test [6] has as its target Cytochrome P450 3A4 (Homo sapiens) (UniProt P08684). As to the kind of experiment: Cytochrome P450 Family 3 Subfamily A Member 4 (CYP3A4) small molecule antagonists: luciferase reporter qHTS assay (AID 1671201). Also: nearly all actives have a fitted effect of over 50% in size. The method in brief: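 P450-Glo CYP3A4 luminescent assay: compounds preincubated 10 min at room temperature with enzyme and proluciferin substrate, NADPH regeneration added, 1 h room-temperature reaction, stopped with luciferin detection reagent; luminescence read after 20 min. Ketoconazole positive control.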

Several values for one entry are separate records, joined by “and”; a condition that tells them apart may be missing. Equal entries are not always repeated. Records with an inconclusive call do not appear. Activity calls are given as the source filed them. Calls follow the shape of the dose curve; as a rule, active = well fitted curve in the direction sought with a large enough effect in the repeat runs; inconclusive = weak or mixed curves; inactive = no such curve, though single readings can be large; an effect the other way counts as inactive or inconclusive.
Potency is read from the fitted curve at half-maximal effect.

Sequence of Cytochrome P450 3A4 (Homo sapiens) (P08684 whole entry, looked up): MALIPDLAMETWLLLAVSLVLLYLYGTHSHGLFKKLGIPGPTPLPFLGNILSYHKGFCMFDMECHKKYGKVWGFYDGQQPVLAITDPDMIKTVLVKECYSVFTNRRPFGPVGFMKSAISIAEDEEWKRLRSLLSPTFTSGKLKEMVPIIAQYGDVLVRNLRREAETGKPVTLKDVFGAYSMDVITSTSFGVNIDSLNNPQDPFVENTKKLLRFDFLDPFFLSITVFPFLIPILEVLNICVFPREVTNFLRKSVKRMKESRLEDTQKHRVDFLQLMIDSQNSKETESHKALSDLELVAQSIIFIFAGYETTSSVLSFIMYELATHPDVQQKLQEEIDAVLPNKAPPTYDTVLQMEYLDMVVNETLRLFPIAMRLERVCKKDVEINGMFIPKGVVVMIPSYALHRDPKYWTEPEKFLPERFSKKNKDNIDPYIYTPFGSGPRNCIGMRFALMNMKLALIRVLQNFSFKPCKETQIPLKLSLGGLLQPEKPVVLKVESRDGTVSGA
Sequence of Cytochrome P450 2C9 (Homo sapiens) (P11712 whole entry, looked up): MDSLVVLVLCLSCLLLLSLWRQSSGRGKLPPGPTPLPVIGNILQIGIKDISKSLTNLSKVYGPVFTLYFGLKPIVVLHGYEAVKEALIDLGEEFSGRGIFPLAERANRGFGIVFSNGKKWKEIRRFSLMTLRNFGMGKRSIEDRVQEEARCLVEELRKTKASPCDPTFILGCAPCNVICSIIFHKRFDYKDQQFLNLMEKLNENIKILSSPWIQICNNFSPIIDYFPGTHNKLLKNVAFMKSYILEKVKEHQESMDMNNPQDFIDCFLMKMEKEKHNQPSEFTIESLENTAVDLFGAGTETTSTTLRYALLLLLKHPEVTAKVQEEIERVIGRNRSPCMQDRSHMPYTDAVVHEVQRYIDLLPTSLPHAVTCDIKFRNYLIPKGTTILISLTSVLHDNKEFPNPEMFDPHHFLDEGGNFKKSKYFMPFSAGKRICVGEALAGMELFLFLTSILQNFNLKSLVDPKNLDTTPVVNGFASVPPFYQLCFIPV
Sequence of Voltage-gated inwardly rectifying potassium channel KCNH2 (Homo sapiens) (Q12809 whole entry, looked up): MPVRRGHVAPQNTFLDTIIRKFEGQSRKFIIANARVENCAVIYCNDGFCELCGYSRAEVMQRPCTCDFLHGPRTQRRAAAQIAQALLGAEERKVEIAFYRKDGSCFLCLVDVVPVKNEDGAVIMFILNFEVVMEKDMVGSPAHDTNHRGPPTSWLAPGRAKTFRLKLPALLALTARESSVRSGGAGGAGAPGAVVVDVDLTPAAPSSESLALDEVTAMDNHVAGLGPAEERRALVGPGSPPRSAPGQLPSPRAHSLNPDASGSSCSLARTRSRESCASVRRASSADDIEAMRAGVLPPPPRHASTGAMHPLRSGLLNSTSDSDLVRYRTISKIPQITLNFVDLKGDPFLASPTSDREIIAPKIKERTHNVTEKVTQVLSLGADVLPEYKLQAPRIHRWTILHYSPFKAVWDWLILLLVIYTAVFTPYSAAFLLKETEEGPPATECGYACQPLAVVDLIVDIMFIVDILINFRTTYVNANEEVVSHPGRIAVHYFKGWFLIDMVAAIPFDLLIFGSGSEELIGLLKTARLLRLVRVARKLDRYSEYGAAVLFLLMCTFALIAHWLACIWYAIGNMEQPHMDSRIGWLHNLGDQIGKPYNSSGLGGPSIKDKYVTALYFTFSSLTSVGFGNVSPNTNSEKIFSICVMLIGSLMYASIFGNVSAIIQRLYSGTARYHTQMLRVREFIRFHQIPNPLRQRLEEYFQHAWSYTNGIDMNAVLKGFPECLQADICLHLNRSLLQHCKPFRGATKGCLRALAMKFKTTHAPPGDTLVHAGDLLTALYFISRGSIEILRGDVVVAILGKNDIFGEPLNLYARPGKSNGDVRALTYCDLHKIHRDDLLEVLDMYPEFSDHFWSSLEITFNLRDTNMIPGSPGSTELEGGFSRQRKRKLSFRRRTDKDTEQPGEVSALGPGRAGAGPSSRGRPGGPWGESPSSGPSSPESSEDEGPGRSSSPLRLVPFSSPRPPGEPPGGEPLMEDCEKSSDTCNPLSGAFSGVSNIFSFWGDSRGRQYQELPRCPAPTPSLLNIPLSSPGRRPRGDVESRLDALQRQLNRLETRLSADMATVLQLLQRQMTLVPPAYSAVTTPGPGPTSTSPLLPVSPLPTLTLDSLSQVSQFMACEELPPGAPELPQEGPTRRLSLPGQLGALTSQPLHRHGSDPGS
Sequence of Cytochrome P450 1A2 (Homo sapiens) (P05177 whole entry, looked up): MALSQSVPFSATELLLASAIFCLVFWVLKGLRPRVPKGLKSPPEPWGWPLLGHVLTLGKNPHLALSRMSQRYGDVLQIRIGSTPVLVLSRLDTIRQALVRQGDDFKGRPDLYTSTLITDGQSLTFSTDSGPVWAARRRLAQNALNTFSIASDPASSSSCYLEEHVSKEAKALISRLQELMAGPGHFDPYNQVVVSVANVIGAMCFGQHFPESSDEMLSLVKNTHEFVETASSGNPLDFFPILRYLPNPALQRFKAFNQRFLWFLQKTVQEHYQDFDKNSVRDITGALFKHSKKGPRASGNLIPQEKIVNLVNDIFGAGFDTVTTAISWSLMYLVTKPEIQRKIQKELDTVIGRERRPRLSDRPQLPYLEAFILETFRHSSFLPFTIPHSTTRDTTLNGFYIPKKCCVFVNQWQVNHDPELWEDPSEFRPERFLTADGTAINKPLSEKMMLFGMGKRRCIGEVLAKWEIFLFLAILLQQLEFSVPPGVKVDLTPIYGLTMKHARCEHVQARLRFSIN

`CCOC(=O)c1ccc(C#Cc2ccc3c(c2)C(C)(C)CCS3)nc1`: the Potency entry in test [1], in test [2], in test [3] and in test [4] was “inactive” in each case.
Turning to `CN1CCCN=C1COC(=O)C(O)(c1ccccc1)C1CCCCC1` (stereo not drawn), in test [1], the Potency is 0.617 µM (active). The Potency entry in test [2], in test [3] and in test [4] was “inactive” in each case.
Consider `O=C=Nc1ccc(Cl)c(Cl)c1`, for which the Potency entry in test [1], in test [2] and in test [5] was “inactive” each time. In addition, the Potency in test [3] is 39.3 µM (active); in test [4], 35 µM (active); in test [6] it was 31.2 µM (active).
With `CC(C)(C)CC(=O)OCC(=O)[C@@]1(O)CC[C@H]2[C@@H]3CCC4=CC(=O)C=C[C@]4(C)[C@H]3[C@@H](O)C[C@@]21C`, the results for the Potency in test [1], in test [2] and in test [3] were 38.9 µM (active), 9.77 µM (active) and 15.5 µM (active), respectively. Further, the Potency entry in test [4] and in test [5] was “inactive” in each case.
For `CC[C@]1(O)C[C@H]2CN(CCc3c([nH]c4ccccc34)[C@@](C(=O)OC)(c3cc4c(cc3OC)N(C=O)[C@H]3[C@@](O)(C(=O)OC)[C@H](OC(C)=O)[C@]5(CC)C=CCN6CC[C@]43[C@@H]65)C2)C1`, the Potency entry in test [1], in test [2], in test [3], in test [4] and in test [5] was “inactive” in each case. Moreover, the Potency in test [6] was 12.3 µM (active).
As for `CC1(CN2CCC(n3c(=O)[nH]c4ccccc43)CC2)OCc2ccccc2-n2cccc21` (stereo not drawn), the Potency is 2.45 µM (active) in test [1], 21.9 µM (active) in test [2] and 13.8 µM (active) in test [3].
With `C[C@@H](O[C@H]1OCCN(Cc2n[nH]c(=O)[nH]2)[C@H]1c1ccc(F)cc1)c1cc(C(F)(F)F)cc(C(F)(F)F)c1`, the Potency is 19.5 µM (active) in test [1], 15.5 µM (active) in test [2], 13.8 µM (active) in test [3] and 8.49 µM (active) in test [5]. The Potency entry in test [4] was “inactive”.
For `Cc1cc(C)c(N)cc1C`, the Potency in test [1] is 22.4 µM (active); in test [2] it was 7.94 µM (active); in test [3], 35.5 µM (active); in test [4] it was 0.708 µM (active); in test [6] it was 35.5 µM (active). The Potency result in test [5] was “inactive”.
Regarding `CCOC(=O)c1ccccc1C(=C1C=C(Br)C(=O)C(Br)=C1)c1cc(Br)c(O)c(Br)c1`, the Potency entry in test [1] and in test [2] was “inactive” throughout. In test [3], the Potency is 23.7 µM (active).
On to `Cc1cccc(O)c1N`, for which the Potency in test [1] was 45.3 µM (active); in test [2], 40.3 µM (active); in test [3] it was 32 µM (active); in test [4], 10.1 µM (active); in test [6] it was 36 µM (active). The Potency result in test [5] is “inactive”.
On to `C[C@@H]1CN(CCCn2c3ccccc3c3ccccc32)C[C@H](C)N1`, for which the Potency in test [1] was 0.389 µM (active). Moreover, the Potency result in test [2] and in test [3] was “inactive” each time.
Turning to `O=C(O)c1cccc(-c2noc(-c3ccccc3F)n2)c1`, the Potency was 3.47 µM (active) in test [1], 0.776 µM (active) in test [2], 2.45 µM (active) in test [3] and 4.56 µM (active) in test [4]. The Potency entry in test [5] is “inactive”.
Turning to `O=C(OCC(O)CO)c1ccccc1Nc1ccnc2cc(Cl)ccc12` (stereo not drawn), the Potency in test [1] was 13.8 µM (active); in test [2] it was 8.71 µM (active); in test [3] it was 15.5 µM (active). For the same compound, the Potency result in test [5] is “inactive”.
For `C=CC(=O)[O-].C=CC(=O)[O-].[Zn+2]`, the Potency in test [1] is 34.8 µM (active); in test [2] it was 27.6 µM (active); in test [3], 61.8 µM (active). The Potency entry in test [5] was “inactive”.
With `O[C@@H]1CO[C@H]2[C@@H]1OC[C@@H]2O`, the Potency entry in test [1], in test [2], in test [3], in test [4], in test [5] and in test [6] was “inactive” in each case.
With `CCC(C)COC(=O)CC(C)C` (stereo not drawn), the Potency result in test [1], in test [2], in test [5] and in test [6] was “inactive” in each case. The Potency in test [3] was 71 µM (active).
Consider `Oc1c(I)cc(I)c2cccnc12`, for which the Potency entry in test [1], in test [2], in test [3], in test [4], in test [5] and in test [6] was “inactive” in each case.
As for `O=C(Nc1cccc2c(=O)cc(-c3nn[nH]n3)oc12)c1ccc(OCCCCc2ccccc2)cc1`, the Potency result in test [1], in test [2], in test [4], in test [5] and in test [6] was “inactive” each time. Further, the Potency in test [3] was 7.76 µM (active).
For `COc1cc(Nc2c(C#N)cnc3cc(OCCCN4CCN(C)CC4)c(OC)cc23)c(Cl)cc1Cl`, the Potency entry in test [1], in test [2], in test [3], in test [4] and in test [6] was “inactive” throughout.
Regarding `CC1(C)[C@H](C(=O)O)N2C(=O)C[C@H]2S1(=O)=O`, the Potency result in test [1], in test [3], in test [4], in test [5] and in test [6] was “inactive” throughout. For the same compound, the Potency in test [2] is 30.9 µM (active).
In the case of `C[C@@H](O)[C@H]1C(=O)N2C(C(=O)O)=C([C@H]3CCCO3)S[C@H]12`, the Potency result in test [1], in test [2], in test [3], in test [4], in test [5] and in test [6] was “inactive” each time.
Regarding `C=COCC(C)C`, the Potency result in test [1], in test [2], in test [3], in test [4], in test [5] and in test [6] was “inactive” each time.
As for `C=C(C)CCCC(C)CCO` (stereo not drawn), the Potency entry in test [1] and in test [5] was “inactive” each time. Moreover, the figures for the Potency in test [2], in test [3] and in test [6] were 39.9 µM (active), 39.9 µM (active) and 28.3 µM (active), respectively.
Turning to `CCOC(=O)c1ccc(OCCN2C[C@H](O)[C@@H](O)[C@H](O)[C@H]2CO)cc1`, the Potency result in test [1], in test [2], in test [3], in test [5] and in test [6] was “inactive” each time.
For `c1cc(N(CC2CO2)CC2CO2)ccc1Cc1ccc(N(CC2CO2)CC2CO2)cc1` (stereo not drawn), the Potency result in test [1] and in test [4] was “inactive” each time. Moreover, the figures for the Potency in test [2], in test [3] and in test [6] were 63.3 µM (active), 17.8 µM (active) and 12.6 µM (active), respectively.
For `C[C@H]1C[C@H](O)c2ccsc2S1(=O)=O`, the Potency result in test [1], in test [2], in test [3], in test [5] and in test [6] was “inactive” throughout.
In the case of `c1ccc2c(c1)CCc1ccccc1N2`, the Potency result in test [1], in test [5] and in test [6] was “inactive” throughout. Besides, the Potency was 8 µM (active) and 8.71 µM (active) in test [2]; 40.1 µM (active) and 13.8 µM (active) in test [3]; 7.13 µM (active) and 5.49 µM (active) in test [4].
On to `CC(=O)OCC(=O)NCCCOc1cccc(CN2CCCCC2)c1`, for which the Potency in test [1] is 15.5 µM (active). Further, the Potency result in test [2], in test [3], in test [4], in test [5] and in test [6] was “inactive” throughout.
As for `COc1ccccc1NC(=O)c1cc2ccccc2cc1O`, the Potency entry in test [1] and in test [5] was “inactive” throughout. Also, the Potency was 11.2 µM (active) in test [2], 22.4 µM (active) in test [3], 1.78 µM (active) in test [4] and 28.3 µM (active) in test [6].

Values taken from PubChem BioAssay (Tox21).
